Inconclusive results are not listed. Activity calls are given as the source filed them. How the source made its calls: active means hit-call score of the fitted dose curve at least 0.9, where 1 is the maximum; inconclusive means response in the unintended direction; inactive means score below 0.9.
target: human Vitamin D Receptor (VDR), VDR (gene 7421) (UniProt P11473); assay: ATG_VDR_TRANS: Attagene TRANS-FACTORIAL HepG2 Assay for human Vitamin D Receptor (VDR) (AID 2283022)
How it was run: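 Steps: transfect HepG2 with GAL4-UAS-driven reporter constructs; dose compounds 24 h; isolate RNA, reverse-transcribe, PCR-amplify with 6-FAM-labelled primer extension and HpaI digestion; quantify fragments by capillary electrophoresis relative to DMSO.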

human Vitamin D Receptor (VDR), VDR (gene 7421), sequence (P11473 whole entry, looked up, the tested form may be a part): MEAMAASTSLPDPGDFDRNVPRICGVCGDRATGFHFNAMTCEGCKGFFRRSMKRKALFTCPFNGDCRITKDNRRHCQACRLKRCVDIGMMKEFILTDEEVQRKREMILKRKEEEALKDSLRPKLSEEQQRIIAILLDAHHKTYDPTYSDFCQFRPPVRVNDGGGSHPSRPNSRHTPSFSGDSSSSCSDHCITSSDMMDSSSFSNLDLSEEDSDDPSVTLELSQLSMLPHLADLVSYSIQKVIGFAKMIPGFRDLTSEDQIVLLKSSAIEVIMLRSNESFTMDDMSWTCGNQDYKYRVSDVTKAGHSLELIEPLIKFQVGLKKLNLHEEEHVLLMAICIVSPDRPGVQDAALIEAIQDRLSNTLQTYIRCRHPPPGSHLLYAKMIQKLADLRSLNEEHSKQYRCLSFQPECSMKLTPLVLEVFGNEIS

| Compound | outcome |
| --- | --- |
| Cc1cc(Cl)ccc1O | inactive |
| BrCc1ccc(Br)cc1 | inactive |
| N#Cc1ccncc1 | inactive |
| C=CCOC(N)=O | inactive |
| O=S1(=O)OC(c2cc(Br)c(O)c(Br)c2)(c2cc(Br)c(O)c(Br)c2)c2ccccc21 | inactive |
| CCOP(=S)(OCC)SCSc1cc(Cl)ccc1Cl | inactive |
| OC[P+](CO)(CO)CO | inactive |
| ClCCN1CCOCC1 | inactive |
| CN(C)[C@@H]1C(=O)C(C(N)=O)=C(O)[C@@]2(O)C(=O)C3=C(O)c4c(O)ccc(Cl)c4[C@@](C)(O)[C@H]3C[C@@H]12 | inactive |

Source: PubChem BioAssay (EPA / NIEHS)
